# Most compounds without a hit are left out; they make up all but 2.2% or so of the library.
# ERG Ets-DNA blk – ERG Ets/DNA interaction inhibition; P11308; fluorescence polarization, His-ERG Ets domain / labelled DNA; Potency, µM (top dose mostly 76.9 µM), without a hit: at the top dose FP activity, negative = inhibition, hits mostly inhibitors; 0.028% of 370,000 active; AID 624246; active means well fitted inhibition curve with a large enough effect in the polarisation, with a control signal flat; inconclusive means small, poorly fitted or top-dose-only effect, or effect the other way, or a change in a side signal; inactive means no such curve, though single readings can be large or run the other way; the % refers to the polarisation;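 further: polarization taken with two DNA probes labelled with fluorescein and Texas red; % of control where 0% means no effect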
# Target sequence (P11308 whole entry, looked up, the tested form may be a part): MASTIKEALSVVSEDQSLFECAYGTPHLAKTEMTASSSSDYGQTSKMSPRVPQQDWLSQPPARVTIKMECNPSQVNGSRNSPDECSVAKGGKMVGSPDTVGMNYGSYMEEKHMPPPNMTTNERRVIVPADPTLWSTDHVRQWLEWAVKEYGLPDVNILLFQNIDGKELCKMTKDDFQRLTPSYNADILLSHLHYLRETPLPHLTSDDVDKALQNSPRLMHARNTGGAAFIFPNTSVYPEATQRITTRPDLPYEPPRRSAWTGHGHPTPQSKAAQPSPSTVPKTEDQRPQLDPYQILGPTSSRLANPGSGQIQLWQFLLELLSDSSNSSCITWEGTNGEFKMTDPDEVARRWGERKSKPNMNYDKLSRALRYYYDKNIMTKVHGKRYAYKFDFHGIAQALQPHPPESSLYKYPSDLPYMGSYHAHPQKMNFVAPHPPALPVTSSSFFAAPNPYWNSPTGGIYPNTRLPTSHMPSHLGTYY
#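 His-tagged ERG Ets domain (1 uM in the protein solution; 300mM KCl, 50mM Tris-HCl, 1mM EDTA, 1mM DTT, pH 7.5) received compound, then a probe mix of 5 nM fluorescein-DNA and 100nM Texas-615-DNA. Fluorescence polarization was read for both dyes.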
# Abeta rescue – compounds reversing amyloid beta toxicity in yeast | 0.063% of 410,000 active | Potency, µM (top dose mostly 46.1 µM), actives largely listed as activators | yeast expressing A-beta42, growth rescue, OD600, 48 h; response scale: 0% DMSO, 100% iron-clioquinol control; further: nearly all actives have a fitted effect of over 55% in size
#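 Growth rescue measured by 600 nm absorbance after 48 h yeast culture at 30 C with compound. Values normalized between DMSO and an equimolar ferric chloride plus clioquinol control.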
# Mito fusion act – blocks mitochondrial division or promotes mitochondrial fusion. S. cerevisiae fusion-defective mutant growth rescue, CellTiterGlo 48 h. Potency, µM (series often up to 46.1 µM), for the others: at the top dose growth rescue (activation), usual class: activators. 0.23% of 320,000 active. AID 485298; further: % of control where 0% means no effect; nearly all actives have a fitted effect of over 45% in size
#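 Compounds are tested for their ability to restore growth of mitochondrial fusion-defective yeast strains at non-permissive 37C in YPEG medium over 48 hours. Viability is quantified by luciferase luminescence.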
# TDP43 rescue – rescues yeast growth from TDP-43 toxicity. TDP-43 expressing yeast growth rescue, BacTiter-Glo, 24 h. Potency, µM (highest dose often 46.1 µM), inactives show at the highest dose growth rescue (activation), hits mostly activators. 1.8% of 410,000 active. AID 652104; further: % of control where 0% means no effect; nearly all actives have a fitted effect of over 50% in size
#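 In this qHTS, compounds that restore growth of yeast expressing TDP-43 appear as activators. Cells (OD600=0.02, galactose medium, raffinose-pregrown) are incubated with compound 24 hr at 30 deg C and growth is quantified by BacTiter-Glo.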
# aSyn yeast inh – alpha-synuclein toxicity inhibition in yeast | Potency, µM (titrated, usually from 46.1 µM), for the others: top-dose growth rescue (activation), hits mostly activators | 0.14% of 370,000 active | Yeast expressing alpha-synuclein, growth rescue, BacTiter-Glo, 24 h; further: % of control where 0% means no effect; nearly all actives have a fitted effect of over 65% in size
#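 Screening used galactose-induced yeast with toxic alpha-synuclein levels, exposed to compound for 24 hr at 30 deg C. Cell growth, read with BacTiter-Glo luminescence, gave the measured signal.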
# FUS suppressor – FUS proteinopathy suppression in yeast | AID 1347120 | Potency, µM (highest dose often 76.6 µM), most hits filed as activators | 0.24% of 390,000 active | S. cerevisiae FUS-expressing, growth rescue, OD600, 24 h;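 further: plate controls were DMSO vehicle for no effect and reference control for full effect; nearly all actives have a fitted effect of over 55% in size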
#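 FUS-expressing yeast, raffinose-pregrown, induced in 2% galactose minimal medium at OD 0.005; compounds in a dilution series, 24hr at 30C. Growth restoration read as absorbance at 600 nm. CP55940 positive control, DMSO negative.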
# Active calls of the source: *; i = inactive; ? = inconclusive; nt = not tested or not shown; [ ] = dose if it differs, or a comment. Unless noted, the call rests on the fitted dose curve; in most records, active means well fitted curve in the direction sought with a large enough effect; inconclusive means small, poorly fitted or top-dose-only effect, or another doubt; inactive means no such curve, though single readings can be large; an effect the other way counts as inactive or inconclusive. Potency means the concentration at half of the fitted maximal effect.
SMILES,ERG Ets-DNA blk,Abeta rescue,Mito fusion act,TDP43 rescue,aSyn yeast inh,FUS suppressor
CCOc1ccc(-c2[nH]ncc2-c2ccc(Cl)cc2)c(O)c1,3.6%,i,2.8%,35.5µM*,-45.6%,i
O=C(CC1CCCC1)N1CC[C@H]2[C@H](CCCN2Cc2cc(F)cc(F)c2)C1,nt,nt,nt,nt,nt,i
CCOc1c(Br)cc(C(N)=O)cc1OCc1ccccc1,0.6%,i,11.2µM*,13.6%,-0.8%,i
Cc1ccc(C)c(N2CCN(C(=O)c3cc4ccc5cccnc5c4[nH]3)CC2)c1,-3.7%,i,nt,12.6µM*,nt,?
Cc1ccc2onc(CNC(=O)N3CCN(c4cc(Cl)ccc4C)CC3)c2c1,4.8%,i,nt,?,nt,i
N/C(=N\OC(=O)c1cccc2ccccc12)c1ccncc1,-2.2%,i,-6.5%,20µM*,?,i
COc1cc(NC(=O)C(CC(C)C)NS(=O)(=O)c2ccc3c(c2)CCCC(=O)N3)cc(OC)c1 (configuration not stated),2.7%,i,nt,7.1%,nt,i
COC(=O)c1ccc2nc(-c3ccco3)c(Cc3cccc(F)c3)n2c1,nt,i,nt,14.1µM*,?,i
Cc1cnc(CNc2nc3cc(-c4ccccc4C)sc3c(=O)n2C)cn1,nt,i,nt,35.5µM*,9.2%,i
C=C(C)Cn1c2ccc(NC(=O)CCc3cccnc3)cc2c(=O)n1C,nt,i,nt,0.0%,-0.9%,i
COC1=CC(=O)OC(c2cccc(Cl)c2)C1 (configuration not stated),nt,i,nt,?,8.9%,i
COc1ccc(/C=C2\C(=O)OCc3cc(OC)c(OC)cc32)cc1OC,-0.3%,i,17.0%,27.1%,12.9%,?
COc1cc(C(=O)NC(c2ccccc2Cl)c2cc(Cl)c3cccnc3c2O)cc(OC)c1OC (configuration not stated),-2.0%,i,nt,11.1%,nt,i
COc1ccc(NC(=O)C(=O)NCCc2csc(-c3ccc(Cl)cc3)n2)cc1OC,-5.5%,i,nt,3.7%,nt,i
Cc1ccc(OCc2nc(C#N)c(NCc3ccco3)o2)cc1,3.4%,i,15.5%,11.2µM*,14.9%,i
O=C(c1ccccc1)c1cc2c(cc1[N+](=O)[O-])OCCO2,4.0%,i,6.7%,?,-11.7%,i
O=C(COC(=O)Cc1ccc(Cl)cc1)NCc1ccc(F)cc1,-12.7%,i,3.5%,?,7.7%[1.84 µM],i
O=C(Nc1ccc(Cl)c(Cl)c1)N1N=CCC1c1ccccc1 (configuration not stated),-5.0%,i,5.6%,22.4µM*,-16.4%,?
Clc1ccc(CSc2nnc(-c3cccnc3)o2)cc1,8.7%,i,7.7%,11.2µM*,8.3%,i
CCOC(=O)CCSc1nc2c(c(C(F)(F)F)c1C#N)CCC2,10.9%,i,17.9%,12.6µM*,7.6%,i
O=[N+]([O-])c1ccccc1CNc1ccc(F)c(Cl)c1,1.3%,i,26.1%,17.8µM*,-10.9%,i
O=C(O)c1ccc(N=C2SCC(=O)N2Cc2ccccc2)cc1,13.9%,i,10.1%,?,24.7%,i
CCCC1CCC2(CC1)CCC2OC(=S)Nc1ccc(N(C)C)cc1 (configuration not stated),nt,nt,nt,nt,nt,i
O=C(Nc1ccc(Br)cc1)C1CC(c2c(F)cccc2Cl)=NO1 (configuration not stated),0.2%,i,-4.1%,11.2µM*,7.3%,i
Cn1c2ccccc2c2ncn(CCC3=CCCCC3)c(=O)c21,0.7%,i,27.5%,12.6µM*,-4.0%,i
SMILES,ERG Ets-DNA blk,Abeta rescue,Mito fusion act,TDP43 rescue,aSyn yeast inh,FUS suppressor
CCOC(=O)c1c(NC(=O)C2C3C=CC(CC3)C2C(=O)O)sc(C)c1CC (configuration not stated),-0.6%,i,7.08µM*,0.0%,-4.2%,i
CCOC(=O)c1cnc2ccc(OCC)cc2c1N1CCN(c2ccccc2)CC1,7.4%,i,-2.7%,17.8µM*,6.8%,?
Brc1ccc(CSc2nnc(-c3ccccn3)n2Cc2ccco2)cc1,7.1%,i,?,2.0%,-1.0%,i
O=C(CN1C(=O)CCn2nc(-c3ccccc3)cc21)NCc1ccc(F)cc1,-1.9%,i,nt,0.0%[9.22 µM],nt,i
O=C(NCc1cccc(Cl)c1)c1cccc(C(F)(F)F)c1,-1.6%,i,8.0%,?,-0.3%,i
CC(C)Cc1ccc(C(=O)Nc2ccc(Cc3ccncc3)cc2)o1,0.5%,i,-6.9%,7.2%,-0.7%,i
CCCCN1C(=O)C(CC(=O)NCCCCc2ccccc2)CC(C(=O)N2CCOCC2)=C1C (configuration not stated),nt,i,nt,25.4%,20µM*,i
C=CCc1cccc(CNc2ccc(S(=O)(=O)Nc3nccnc3OC)cc2)c1O,3.9%,i,7.3%,-19.3%,1.5%,i
Cc1cccc(OCC(=O)N2CCN(c3nnc(-c4ccccc4)c4ccccc34)CC2)c1,-5.4%,?,?,25.1µM*,2.1%,i
CN(C)c1ccnc2sc(C(=O)NCc3ccccc3)c(N)c12,nt,i,22.6%,?,12.6µM*,i
N#Cc1nc(COc2cccc(Cl)c2)oc1NCc1ccco1,-9.8%,i,?,?,-5.4%,i
O=C(N/N=C/C(Br)=C/c1ccccc1)NC1CCCCC1,-1.4%,i,-38.7%,?,9.7%,i
O=C(CSc1nnc(SCc2ccc(Cl)cc2)s1)N1CCOCC1,4.1%,i,?,22.4µM*,1.0%,i
CC(C)(C)c1csc(Sc2ccc([N+](=O)[O-])cn2)n1,1.3%,i,3.3%,11.2µM*,-11.7%,i
COc1ccccc1N1CCN(C(=O)c2cc(=O)c3c(C)cc(C)cc3o2)CC1,1.1%,i,?,25.1µM*,-3.5%,i
O=C(COC(=O)CCC(=O)c1ccc(Cl)cc1)NCc1ccc(F)cc1,2.7%,i,nt,14.1µM*,2.2%,i
O=C(CN1C(=O)COc2ccc(S(=O)(=O)NC3CCCC3)cc21)Nc1ccc(Cl)cc1F,0.4%,i,nt,-3.7%,nt,i
Cc1ccc(N2C(=O)c3ccc(N)cc3C2=O)cc1C,-2.5%,i,10.0%,11.2µM*,1.8%,i
O=[N+]([O-])c1ccc(CSc2nnc(-c3cccnc3)o2)cc1,2.1%,i,1.7%,11.2µM*,0.0%,i
O=S(=O)(Oc1ccc(C(=S)N2CCOCC2)cc1)c1ccc(Cl)cc1,-12.7%,i,-0.5%,17.8µM*,2.9%,i

# High-throughput results deposited in PubChem by National Center for Advancing Translational Sciences (NCATS).
